From the supplement of paper PMC9950053
Structures can show the parent of a compound that is named as a salt.

Each compound was assayed on Danio rerio larvae (5 dpf) (assay: combined optomotor response (time in upper well half, down vs up moving lines, periods 7-14) minus DMSO control (percentage points); higher = stronger optomotor response than DMSO larvae). Settings: 10 µM; exposure time: 3 h pre-incubation + 3 h imaging.

Compared with `CCOC(=O)c1ncn2c1CN(C)C(=O)c1cc(F)ccc1-2` [Flumazenil], `CCOc1ccccc1OCCN[C@H](C)Cc1ccc(OC)c(S(N)(=O)=O)c1` [Tamsulosin hydrochloride] is higher in combined optomotor response: 3.13 for the first, 4.93 for the second.

Going from `CCOc1nc2cccc(C(=O)O)c2n1Cc1ccc(-c2ccccc2-c2noc(=O)[nH]2)cc1` [Azilsartan] to `CCOc1nc2cccc(C(=O)O)c2n1Cc1ccc(-c2ccccc2-c2nnn[nH]2)cc1` [Candesartan], the combined optomotor response rises from 0.518 to 7.2.

Going from `CC(C)n1c(/C=C/C(O)CC(O)CC(=O)O)c(-c2ccc(F)cc2)c2ccccc21` (stereo not drawn) [Fluvastatin sodium] to `CC(C)c1nc(N(C)S(C)(=O)=O)nc(-c2ccc(F)cc2)c1/C=C/[C@@H](O)C[C@@H](O)CC(=O)O` [Rosuvastatin calcium], the combined optomotor response rises from -0.348 to 6.26.

Going from `Cc1cccc(C)c1OCC(C)N` (stereo not drawn) [Mexiletine hydrochloride] to `Cc1ccc(O)c([C@H](CCN(C(C)C)C(C)C)c2ccccc2)c1` [Tolterodine L-tartrate], the combined optomotor response falls from 2.6 to -1.96.

First: CCCCc1nc(Cl)c(CO)n1Cc1ccc(-c2ccccc2-c2nnn[nH]2)cc1 [Losartan potassium]
Second: CCCCC1=NC2(CCCC2)C(=O)N1Cc1ccc(-c2ccccc2-c2nnn[nH]2)cc1 [Irbesartan]
The combined optomotor response of the first is higher: -0.522 for the first, -4.91 for the second.

Compared with `CCCCCOC(=O)Nc1nc(=O)n([C@@H]2O[C@H](C)[C@@H](O)[C@H]2O)cc1F` [Capecitabine], `Nc1nc(F)nc2c1ncn2[C@@H]1O[C@H](CO)[C@@H](O)[C@@H]1O` [Fludarabine] is lower in combined optomotor response: 4.98 for the first, -1.67 for the second.

Compared with `CCCCCCCCc1ccc(CCC(N)(CO)CO)cc1`, `CCCN(CCC)S(=O)(=O)c1ccc(C(=O)O)cc1` [Probenecid] is higher in combined optomotor response: -4.85 for the first, 4.87 for the second.

First: COc1c(C)c2c(c(O)c1C/C=C(\C)CCC(=O)O)C(=O)OC2 [Mycophenolic acid]
Second: Cc1ccsc1C(=CCCN1CCC[C@@H](C(=O)O)C1)c1sccc1C [Tiagabine hydrochloride]
The combined optomotor response of the first is lower: 7.6 for the first, 8.29 for the second.

Going from `Cc1c(-c2ccc(O)cc2)n(Cc2ccc(OCCN3CCCCCC3)cc2)c2ccc(O)cc12` [Bazedoxifene acetate] to `O=C(c1ccc(OCCN2CCCCC2)cc1)c1c(-c2ccc(O)cc2)sc2cc(O)ccc12` [Raloxifene hydrochloride], the combined optomotor response falls from -0.163 to -1.27.

First: NC(=O)N1c2ccccc2C=Cc2ccccc21 [Carbamazepine]
Second: Clc1ccccc1C(c1ccccc1)(c1ccccc1)n1ccnc1 [Clotrimazole]
The combined optomotor response of the first is higher: 6.15 for the first, -7.18 for the second.

Compared with `CC(=O)Oc1ccccc1C(=O)O` [Aspirin], `CC1=Nc2ccc(Cl)cc2S(=O)(=O)N1` [Diazoxide] is higher in combined optomotor response: -1.47 for the first, 2.18 for the second.

First: O=C(NCC1CCCCN1)c1cc(OCC(F)(F)F)ccc1OCC(F)(F)F (stereo not drawn) [Flecainide acetate]
Second: CN(CCOc1ccc(CC2SC(=O)NC2=O)cc1)c1ccccn1 (stereo not drawn) [Rosiglitazone]
The combined optomotor response of the first is lower: 2.85 for the first, 3.93 for the second.

Compared with `CC(C)c1nc(CN(C)C(=O)N[C@H](C(=O)N[C@@H](Cc2ccccc2)C[C@H](O)[C@H](Cc2ccccc2)NC(=O)OCc2cncs2)C(C)C)cs1` [Ritonavir], `OCCOCCN1CCN(C2=Nc3ccccc3Sc3ccccc32)CC1` [Quetiapine hemifumarate] is higher in combined optomotor response: 3.14 for the first, 8.62 for the second.

Going from `Cn1cnc([N+](=O)[O-])c1Sc1ncnc2[nH]cnc12` [Azathioprine] to `CN/C(=N\CCSCc1nc[nH]c1C)NC#N` [Cimetidine], the combined optomotor response falls from 2.29 to 0.13.

First: Nc1cc(N2CCCCC2)nc(N)[n+]1[O-] [Minoxidil]
Second: CN1CCN(CCCN2c3ccccc3Sc3ccc(Cl)cc32)CC1 [Prochlorperazine dimaleate]
The combined optomotor response of the first is lower: -1.34 for the first, 6.24 for the second.

Compared with `Cc1cn([C@H]2C=C[C@@H](CO)O2)c(=O)[nH]c1=O` [Stavudine], `Cc1nnc(C(C)C)n1C1C[C@H]2CC[C@@H](C1)N2CC[C@H](NC(=O)C1CCC(F)(F)CC1)c1ccccc1` (stereo in doubt) [Maraviroc] is lower in combined optomotor response: 7.54 for the first, 0.791 for the second.

For `CC#C[C@]1(O)CC[C@H]2[C@@H]3CCC4=CC(=O)CCC4=C3[C@@H](c3ccc(N(C)C)cc3)C[C@@]21C` [Mifepristone], the combined optomotor response was 8.07.
